# TIM10 inh = inhibits growth of TIM10 yeast strain; 330,000 tested, 1.4% active; inhibition, % at 10 µM; AID 463195; S. cerevisiae TIM10 strain growth, BacTiter-Glo luminescence, 24 h;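 active = inhibition of 40% or more at the single tested concentration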;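 note: wild-type TIM10 isogenic control strain grown at permissive 25 °C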
# tim23-1 inh = growth inhibitors of tim23-1 mutant yeast. S. cerevisiae tim23-1 growth, BacTiter-Glo luminescence, 24 h. inhibition, % at 20 µM. 330,000 tested, 1.3% active;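 active = growth inhibition of the mutant yeast at or above 50%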;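 note: temperature-sensitive mutant grown at 25 °C; plate controls were DMSO-treated mutant yeast for no effect and medium wells lacking yeast for full effect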
# tim10-1 inh = tim10-1 yeast growth inhibition | S. cerevisiae tim10-1 ts strain growth, BacTiter-Glo, 24 h | inhibition, % at 20 µM | 330,000 tested, 2.2% active | AID 463190;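 active = inhibition of at least 40%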;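 note: mutant grown at 25 °C; 0% = DMSO wells with yeast and 100% = wells holding no yeast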
# PfHsp90 yeast 2 = growth inhibition of yeast expressing Plasmodium Hsp90 | 310,000 tested, 0.32% active | AID 504621 | S. cerevisiae expressing PfHsp90, BacTiter-Glo ATP, 48 h; yeast lacking PDR1 and PDR3 efflux regulators | inhibition, % at 9.4 µM;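 active = every replicate shows inhibition above about 80%, whatever the replicate mean, limit read from the data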;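 note: 0% = DMSO neutral controls and 100% = 20 µM radicicol positive controls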
# NALP3 yeast inh = inhibitors of NALP3 inflammasome in yeast. Yeast reconstituted NLRP3/ASC/caspase-1, beta-gal luminescence, 24 h. inhibition, % at 10 µM. 330,000 tested, 0.39% active. AID 2825;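 active = inhibition of 50% or more; inactive = inhibition below 50%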;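 note: plate controls were induced DMSO wells for no effect and uninduced yeast grown without galactose for full effect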
# tim10-1 confirm = confirmation of tim10-1 mutant yeast growth inhibitors; shares compounds with tim10-1 inh; S. cerevisiae tim10-1 ts strain growth, BacTiter-Glo, 24 h; inhibition, % at 20 µM; 7,400 tested, 56% active; AID 463213;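 active = inhibition of yeast growth at or above a set limit in either of two repeat tests at 20 µM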;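 note: tim10-1 mutant grown at permissive 25 °C to find synthetic lethal compounds; 0% = DMSO yeast wells and 100% = medium wells without yeast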
# tim10 confirm = confirmation of TIM10 yeast growth inhibitors. shares compounds with TIM10 inh. S. cerevisiae tim10 strain growth, BacTiter-Glo luminescence, 24 h. inhibition, % at 10 µM. 4,600 tested, 63% active;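 active = inhibition of yeast growth at or above a set limit in either of two replicates at 10 µM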;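 note: this counterscreen used the strain with wild-type TIM10; 0% = yeast with DMSO and 100% = medium wells lacking yeast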
# tim23-1 confirm = confirmation of tim23-1 mutant yeast growth inhibitors; shares compounds with tim23-1 inh; S. cerevisiae tim23-1 growth, BacTiter-Glo luminescence, 24 h; inhibition, % at 20 µM; 4,400 tested, 83% active; AID 463218;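 active = inhibition above about 39% in either of two replicate wells at 20 µM, limit read from the data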;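 note: temperature-sensitive tim23-1 mutant grown at 25 °C; 0% = DMSO wells with yeast and 100% = medium wells without yeast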
# * marks the source's active call; other numbers are inactive results; . = not tested or not shown. An excerpt weighted towards active compounds, which were near 3.7% of everything screened.
SMILES,TIM10 inh,tim23-1 inh,tim10-1 inh,PfHsp90 yeast 2,NALP3 yeast inh,tim10-1 confirm,tim23-1 confirm,others
CCOc1c2ccc(C(=O)NCc3ccc4c(c3)OCO4)cc2nn1CC,2.5,24.8,2.6,32.9,13.8,.,.,
O=C(NCc1ccc(Cl)cc1)C(=O)N/N=C/c1ccc(Br)cc1,-6.5,-14.9,-11.1,15.1,18.2,.,.,
CCCn1c(SCC(=O)Nc2nnc(C)s2)nnc1-c1ccoc1C,-22.0,-4.6,16.4,16.3,9.0,.,.,
Cc1sc(NC(=O)CCl)c(C(=O)c2ccccc2)c1C,46.1*,51.9*,43.1*,-1.8,19.8,39.0*,38.4*,tim10 confirm=9.4
CCn1c(/C=C/c2cc(Br)ccc2O)nc2ccccc2c1=O,58.3*,62.8*,67.0*,-17.6,23.4,68.6*,75.0*,tim10 confirm=59.0*
COc1ccc(CS(=O)(=O)/C(Cl)=C(/Cl)C(=O)Nc2ccc(OC)nc2)cc1,52.3*,72.0*,72.7*,-51.3,9.6,65.9*,76.1*,tim10 confirm=58.4*
COC(=O)c1ccc(/C=C(\C#N)C(=O)NC(C)c2ccccc2)cc1 (stereo unspecified),61.3*,66.5*,64.3*,-14.6,0.0,62.2*,58.0*,tim10 confirm=57.5*
CC1=CC(=O)C(C(C)C)=CC1=NC(=O)c1ccc(C)cc1,-2.3,7.2,13.2,10.6,0.7,.,.,
CC(=O)Nc1cccc(-c2nnc3c4ccccc4c(C)nn23)c1,8.5,11.2,17.2,.,-7.1,.,.,
COc1cc2c(cc1OC)C(c1cc(OC)c(OC)c(OC)c1)NCC2 (stereo unspecified),-10.6,5.3,-2.4,67.3,-11.7,.,.,
O=C(CCC(=O)N1CCN(S(=O)(=O)c2ccc(Cl)cc2)CC1)Nc1cccc(Br)c1,16.3,1.1,6.8,13.5,-0.4,.,.,
N#C/C(=C\c1ccccc1Br)C(=O)NC1CC1,66.7*,83.7*,54.1*,-55.7,21.0,60.5*,81.8*,tim10 confirm=83.4*
COc1ccc(C(NC(C)=O)c2cc(Cl)c3cccnc3c2O)cc1 (stereo unspecified),-5.2,46.3,36.3,-103.5,30.8,.,.,
O=c1oc(/C=C/c2ccc([N+](=O)[O-])s2)nc2ccccc12,34.6,54.0*,60.1*,-10.4,15.1,46.3*,44.7*,
COc1ccc(C2CC(c3ccccc3)=NN2C(=O)COC(=O)c2nc3nc(C)cc(C)n3n2)cc1 (stereo unspecified),24.9,25.5,12.5,-17.6,-2.0,.,.,
COc1ccc(/C=C2\CCCC3C2=NN(C(=O)COC(=O)CNC(=O)c2ccccc2)C3c2ccc(OC)cc2)cc1 (stereo unspecified),17.6,19.0,18.4,0.1,9.4,.,.,
CC(C)(C)C(=O)Nc1ccc(C(=O)OC2CCCCC2)cc1,38.5,50.2*,41.3*,-5.2,24.7,27.5,42.5*,
CN1CCN(c2cc(N3CCN(C(=O)c4ccco4)CC3)c3c4c(onc24)-c2ccccc2C3=O)CC1,47.1*,69.2*,55.8*,-0.9,39.1,46.8*,74.2*,tim10 confirm=47.5*
O=c1[nH][nH]c(-c2ccccc2O)c1C(C[N+](=O)[O-])c1cccc(Cl)c1 (stereo unspecified),47.8*,55.8*,43.7*,-15.5,21.6,44.5*,54.6*,tim10 confirm=-8.2
CCCn1c(NC(=O)c2cccc(S(=O)(=O)N3CCCC3)c2)nc2ccccc21,39.6,50.3*,40.9*,7.6,10.0,27.1,57.9*,
CC(CCC(=O)O)C1CCC2C3CCC4C[C@H](O)CCC4(C)C3CC(=O)C12C (stereo partly specified),3.7,18.6,19.2,-6.7,14.8,.,.,
Cc1ccc(NC(=O)COC(=O)CCc2c(C)nc3ncnn3c2C)cc1,-2.6,2.8,-8.3,-1.5,-2.4,.,.,
O=C(OCc1nc2ccccc2[nH]1)C12CC3CC(CC(C3)C1)C2,40.0,58.1*,57.8*,.,3.5,50.6*,43.4*,tim10 confirm=23.6
O=[N+]([O-])c1ccc(Sc2ccccc2)nc1,-5.0,17.6,-1.2,-11.8,10.8,.,.,
CCOC(=O)C1(CCOC)CCN(Cc2nc(C(C)C)cs2)CC1,-1.9,4.6,13.6,-18.3,13.8,.,.,
SMILES,TIM10 inh,tim23-1 inh,tim10-1 inh,PfHsp90 yeast 2,NALP3 yeast inh,tim10-1 confirm,tim23-1 confirm,others
COc1cccc(Nc2ncnc3c2cnn3-c2cccc(C)c2)c1,-27.1,1.1,5.5,.,9.0,.,.,
CCOC(=O)C1CCCN(C(=O)c2cccc(S(=O)(=O)N(C)c3ccc(C)cc3)c2)C1 (stereo unspecified),15.2,35.9,26.8,-21.7,12.2,.,.,
CCCNC(=O)N(CCOC)CC1CCCN(C2Cc3ccccc3C2)C1 (stereo unspecified),-6.8,7.0,4.4,-13.7,17.3,.,.,
COc1ccc2[nH]c3c4c(ccc3c2c1)C(=O)C=CC4=O,79.1*,75.7*,61.6*,7.2,38.2,77.0*,-22.8,tim10 confirm=98.9*
COc1cccc(CN2c3ccc(Br)cc3C(=O)CS2(=O)=O)c1,31.7,56.9*,40.5*,-25.3,18.7,38.2*,59.8*,
CN(CCOC(=O)c1ccc2c(c1)OCCO2)Cc1ccccc1,-10.4,8.1,5.9,-4.0,20.4,.,.,
O=C(NC(=S)N1CCc2ccccc21)c1ccc(Br)o1,67.3*,63.6*,62.3*,.,9.4,56.5*,66.3*,tim10 confirm=57.1*
CCC/C(=N\NC(=O)c1ccco1)c1ccc(Cl)s1,-1.4,23.8,12.5,-16.9,16.9,.,.,
O=C(O)COc1ccc(/C=N/NC(=O)C(O)(c2ccccc2)c2ccccc2)cc1,8.0,-1.8,-6.4,1.3,21.7,.,.,
O=[N+]([O-])c1cccc(C2NCC(c3ccccc3Cl)c3c2[nH]c2ccccc32)c1 (stereo unspecified),62.8*,58.0*,58.5*,1.1,2.9,51.5*,76.5*,tim10 confirm=58.1*
COc1ccc(-c2cc(N)n(S(=O)(=O)c3c(F)c(F)c(F)c(F)c3F)n2)cc1OC,74.8*,70.3*,67.7*,-11.3,-29.0,75.2*,-23.1,tim10 confirm=73.7*
COc1ccc(C(=O)NNC(=O)OC(C)(C)C)cc1,-15.1,19.3,6.8,6.6,23.3,.,.,
N#C/C(=C\c1c[nH]c2ccccc12)c1nnc2n1CCCCC2,3.3,10.2,11.7,-0.6,14.6,.,.,
Cc1onc(-c2ccccc2)c1C(=O)Nc1cccc(OC(C)C)c1,17.5,-12.5,33.1,-2.9,6.8,.,.,
O=C(N/N=C/c1cc(Cl)cc([N+](=O)[O-])c1O)c1cc(-c2ccccn2)nc2ccccc12,18.6,51.5*,45.5*,-13.4,15.7,8.8,23.1,
Cc1cccc(NC(=O)c2ccc(Cn3cc(C(F)(F)F)ccc3=O)cc2)c1,-5.6,3.4,25.1,-12.5,19.7,.,.,
Cn1nnnc1N=N/C(=N/Nc1ccccc1)c1ccccc1,68.9*,74.6*,54.5*,96.8*,44.5,26.0,60.3*,tim10 confirm=69.6*
Cn1c(/C=C/c2cccc(Br)c2)nc2ccccc2c1=O,21.9,63.2*,57.2*,-10.6,48.4,55.4*,58.6*,
O=C(NCCc1ccccc1)C(c1cccs1)N(C(=O)CCl)c1ccc(Cl)cc1 (stereo unspecified),55.8*,52.8*,54.6*,-21.8,12.2,53.8*,58.3*,tim10 confirm=-23.3
CC(C)Oc1cccc(C(=O)C2CCCN(C(=O)c3ccccn3)C2)c1 (stereo unspecified),-6.3,12.7,13.7,0.1,15.4,.,.,
